Assay in all cases: DAPPL (digital affinity profiling via proximity ligation, sequencing); 10 mM Tris-HCl pH 7.5, 50 mM NaCl, 1 mM DTT, 4% glycerol, room temperature, 30 min; GST-TFs on glutathione beads, 16-mer random dsDNA library, 0.1% formaldehyde crosslink after washing; high values mean tight binding
Test [1] deals with T1, FEV (Homo sapiens, UniProt Q99581 1-238).
T1 sequence: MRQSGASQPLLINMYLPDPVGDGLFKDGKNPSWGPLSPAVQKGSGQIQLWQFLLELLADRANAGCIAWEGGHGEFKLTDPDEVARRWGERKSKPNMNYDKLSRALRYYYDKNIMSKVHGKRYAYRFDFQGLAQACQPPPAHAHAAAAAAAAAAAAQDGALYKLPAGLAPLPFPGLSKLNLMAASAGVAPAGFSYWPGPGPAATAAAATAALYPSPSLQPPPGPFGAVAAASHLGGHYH
The note with it: protein: recombinant; tags: N-terminal GST; dsDNA, one strand shown. Put shortly: (§1)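 Binding signal is given per hexamer as its read frequency for a factor divided by its frequency in the tag-only sample. GST-fused human transcription factors were expressed in yeast, captured on glutathione beads, barcoded with DNA and pooled with that sample, then incubated with 200 nmole of a 16-mer random double-stranded DNA library in Tris/NaCl/DTT/glycerol buffer for 30 min at room temperature. The pools were then washed, crosslinked, proximity-ligated, amplified by PCR and sequenced on an Illumina NextSeq500.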

Test [2] addresses ETV5 (Homo sapiens, UniProt P41161 1-510). The note with it: protein: recombinant; tags: N-terminal GST; dsDNA, one strand shown. Put shortly: as §1
The target of test [3] is HSF1 (Homo sapiens, UniProt Q00613 1-529). The note with it: protein: recombinant; tags: N-terminal GST; chain copies: 3; dsDNA, one strand shown. Put shortly:
as §1

Test [4] has as its target T2, SPIC (Homo sapiens, UniProt Q8N5J4 1-248).
T2 sequence: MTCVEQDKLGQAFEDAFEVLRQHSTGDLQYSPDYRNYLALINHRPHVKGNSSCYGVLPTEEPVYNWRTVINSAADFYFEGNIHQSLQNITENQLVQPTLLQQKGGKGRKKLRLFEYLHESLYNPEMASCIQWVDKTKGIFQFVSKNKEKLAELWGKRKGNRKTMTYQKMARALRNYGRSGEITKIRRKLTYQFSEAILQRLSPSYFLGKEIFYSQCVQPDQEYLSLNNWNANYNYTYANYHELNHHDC
Particulars: protein: recombinant; tags: N-terminal GST; dsDNA, one strand shown. In short, it runs like this:
as §1

The target of test [5] is ELF4 (Homo sapiens, UniProt Q99607 1-663). Particulars: protein: recombinant; tags: N-terminal GST; dsDNA, one strand shown. In short, it runs like this:
as §1

In test [6] the target is T3, ELK4 (Homo sapiens, UniProt P28324-2 1-405).
T3 sequence: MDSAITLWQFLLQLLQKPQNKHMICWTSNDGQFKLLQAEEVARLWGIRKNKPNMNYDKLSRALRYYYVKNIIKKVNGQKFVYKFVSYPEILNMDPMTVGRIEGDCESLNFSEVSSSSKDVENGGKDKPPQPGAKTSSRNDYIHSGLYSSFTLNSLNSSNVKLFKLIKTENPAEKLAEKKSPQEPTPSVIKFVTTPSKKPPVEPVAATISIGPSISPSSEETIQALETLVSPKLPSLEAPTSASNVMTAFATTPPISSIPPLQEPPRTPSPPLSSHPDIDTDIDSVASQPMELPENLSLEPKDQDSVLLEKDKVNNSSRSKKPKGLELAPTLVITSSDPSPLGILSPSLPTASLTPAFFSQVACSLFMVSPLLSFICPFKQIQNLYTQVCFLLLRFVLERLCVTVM
The note with it: protein: recombinant; tags: N-terminal GST; dsDNA, one strand shown. In short, it runs like this:
as §1

Test [7] has as its target T4, ETV2 (Homo sapiens, UniProt O00321 1-342).
T4 sequence: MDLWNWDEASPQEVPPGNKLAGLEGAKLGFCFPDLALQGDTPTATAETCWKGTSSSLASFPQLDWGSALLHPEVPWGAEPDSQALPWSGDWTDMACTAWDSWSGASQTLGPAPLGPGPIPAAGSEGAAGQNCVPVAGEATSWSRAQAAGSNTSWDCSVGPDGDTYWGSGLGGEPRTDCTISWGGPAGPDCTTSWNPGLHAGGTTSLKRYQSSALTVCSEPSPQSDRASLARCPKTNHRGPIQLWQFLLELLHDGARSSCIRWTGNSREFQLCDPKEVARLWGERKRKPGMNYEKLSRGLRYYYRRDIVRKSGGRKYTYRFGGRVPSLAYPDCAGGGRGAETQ
Particulars: protein: recombinant; tags: N-terminal GST; dsDNA, one strand shown. In short, it runs like this: as §1

Test [8] deals with T5, ELF3 (Homo sapiens, UniProt P78545 1-371).
T5 sequence: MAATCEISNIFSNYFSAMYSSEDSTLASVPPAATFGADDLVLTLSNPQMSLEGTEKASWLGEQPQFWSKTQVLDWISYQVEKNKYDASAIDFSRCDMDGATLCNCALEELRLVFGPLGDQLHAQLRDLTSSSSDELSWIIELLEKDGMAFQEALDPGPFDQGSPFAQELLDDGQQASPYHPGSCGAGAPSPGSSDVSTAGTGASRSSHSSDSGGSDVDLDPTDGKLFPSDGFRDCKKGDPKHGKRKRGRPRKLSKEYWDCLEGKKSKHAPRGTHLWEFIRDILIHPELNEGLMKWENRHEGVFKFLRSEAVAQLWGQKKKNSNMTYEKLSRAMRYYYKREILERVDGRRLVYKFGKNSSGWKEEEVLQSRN
Particulars: protein: recombinant; tags: N-terminal GST; dsDNA, one strand shown. Put shortly: as §1

The target of test [9] is CRX (Homo sapiens, UniProt O43186 1-299). Particulars: protein: recombinant; tags: N-terminal GST; dsDNA, one strand shown. Put shortly: as §1
The target of test [10] is ETV1 (Homo sapiens, UniProt P50549 1-477). The note with it: protein: recombinant; tags: N-terminal GST; dsDNA, one strand shown. Put shortly: as §1
The target in test [11] is T6, ERF (Homo sapiens, UniProt P50548 1-548).
T6 sequence: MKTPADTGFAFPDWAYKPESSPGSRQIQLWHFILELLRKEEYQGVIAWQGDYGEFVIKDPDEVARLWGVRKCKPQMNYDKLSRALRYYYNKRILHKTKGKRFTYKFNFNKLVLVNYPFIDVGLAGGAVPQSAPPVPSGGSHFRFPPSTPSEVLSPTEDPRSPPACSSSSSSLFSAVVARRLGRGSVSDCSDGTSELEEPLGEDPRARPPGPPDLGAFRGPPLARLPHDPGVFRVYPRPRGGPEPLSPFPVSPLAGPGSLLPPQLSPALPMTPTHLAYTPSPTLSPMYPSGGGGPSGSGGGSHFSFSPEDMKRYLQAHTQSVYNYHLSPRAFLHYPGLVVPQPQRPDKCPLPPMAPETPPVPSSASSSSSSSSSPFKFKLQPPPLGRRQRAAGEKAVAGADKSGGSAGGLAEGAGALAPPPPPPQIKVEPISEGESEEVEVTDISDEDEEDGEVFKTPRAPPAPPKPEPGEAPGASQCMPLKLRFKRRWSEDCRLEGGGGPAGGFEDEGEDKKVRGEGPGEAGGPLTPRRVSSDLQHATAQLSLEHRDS
Particulars: protein: recombinant; tags: N-terminal GST; dsDNA, one strand shown. In short, it runs like this: as §1

The target of test [12] is T7, ETV3L (Homo sapiens, UniProt Q6ZN32 1-361).
T7 sequence: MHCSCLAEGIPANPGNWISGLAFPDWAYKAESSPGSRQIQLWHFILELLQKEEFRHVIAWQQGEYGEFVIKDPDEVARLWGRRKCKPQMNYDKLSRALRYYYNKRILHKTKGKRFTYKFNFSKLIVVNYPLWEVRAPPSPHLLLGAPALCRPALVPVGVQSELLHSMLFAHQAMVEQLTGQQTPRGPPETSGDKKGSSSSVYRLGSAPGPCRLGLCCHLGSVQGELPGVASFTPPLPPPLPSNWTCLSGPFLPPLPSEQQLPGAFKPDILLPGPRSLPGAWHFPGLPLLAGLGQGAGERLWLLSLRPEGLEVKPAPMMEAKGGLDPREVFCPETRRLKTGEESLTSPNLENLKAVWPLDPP
Particulars: protein: recombinant; tags: N-terminal GST; dsDNA, one strand shown. In short, it runs like this:
as §1

Test [13] deals with T8, ETS2 (Homo sapiens, UniProt P15036 1-469).
T8 sequence: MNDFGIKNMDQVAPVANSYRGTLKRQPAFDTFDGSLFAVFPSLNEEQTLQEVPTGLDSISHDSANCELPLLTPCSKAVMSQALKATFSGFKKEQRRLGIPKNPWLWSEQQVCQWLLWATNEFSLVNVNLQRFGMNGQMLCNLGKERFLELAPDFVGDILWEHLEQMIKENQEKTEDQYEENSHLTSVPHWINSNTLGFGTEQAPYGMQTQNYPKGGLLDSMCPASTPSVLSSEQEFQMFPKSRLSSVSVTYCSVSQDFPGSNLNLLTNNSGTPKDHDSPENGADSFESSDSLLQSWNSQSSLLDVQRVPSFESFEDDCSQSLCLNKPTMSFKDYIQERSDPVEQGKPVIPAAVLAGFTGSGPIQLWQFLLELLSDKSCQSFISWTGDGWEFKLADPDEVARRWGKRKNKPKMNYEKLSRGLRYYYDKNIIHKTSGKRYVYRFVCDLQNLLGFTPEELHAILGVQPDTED
Particulars: protein: recombinant; tags: N-terminal GST; dsDNA, one strand shown. In short, it runs like this:
as §1

In test [14] the target is T9, SPDEF (Homo sapiens, UniProt O95238 1-335).
T9 sequence: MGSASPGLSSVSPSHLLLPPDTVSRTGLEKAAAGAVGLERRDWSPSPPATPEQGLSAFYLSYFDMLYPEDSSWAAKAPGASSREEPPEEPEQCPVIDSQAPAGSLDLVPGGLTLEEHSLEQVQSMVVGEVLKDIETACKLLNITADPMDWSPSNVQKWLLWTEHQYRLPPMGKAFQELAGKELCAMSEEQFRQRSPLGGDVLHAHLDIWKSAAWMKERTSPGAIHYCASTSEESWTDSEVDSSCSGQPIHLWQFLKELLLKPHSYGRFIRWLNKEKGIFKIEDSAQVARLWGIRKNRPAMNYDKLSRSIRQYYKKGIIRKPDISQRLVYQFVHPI
The note with it: protein: recombinant; tags: N-terminal GST; dsDNA, one strand shown. In short, it runs like this: as §1

Test [15] has as its target T10, ETV7 (Homo sapiens, UniProt Q9Y603 1-341).
T10 sequence: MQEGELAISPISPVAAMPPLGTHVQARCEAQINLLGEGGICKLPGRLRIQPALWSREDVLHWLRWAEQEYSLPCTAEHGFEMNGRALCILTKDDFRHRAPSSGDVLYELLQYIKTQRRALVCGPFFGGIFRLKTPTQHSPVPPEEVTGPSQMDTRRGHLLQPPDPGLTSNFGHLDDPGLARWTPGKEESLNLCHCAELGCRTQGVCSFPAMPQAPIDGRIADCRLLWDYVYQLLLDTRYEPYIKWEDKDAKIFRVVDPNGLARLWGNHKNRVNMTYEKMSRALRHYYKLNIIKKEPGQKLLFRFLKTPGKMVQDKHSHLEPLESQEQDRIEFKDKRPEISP
The note with it: protein: recombinant; tags: N-terminal GST; dsDNA, one strand shown. Put shortly: as §1

The target in test [16] is T11, ELF5 (Homo sapiens, UniProt Q9UKW6-2 1-255).
T11 sequence: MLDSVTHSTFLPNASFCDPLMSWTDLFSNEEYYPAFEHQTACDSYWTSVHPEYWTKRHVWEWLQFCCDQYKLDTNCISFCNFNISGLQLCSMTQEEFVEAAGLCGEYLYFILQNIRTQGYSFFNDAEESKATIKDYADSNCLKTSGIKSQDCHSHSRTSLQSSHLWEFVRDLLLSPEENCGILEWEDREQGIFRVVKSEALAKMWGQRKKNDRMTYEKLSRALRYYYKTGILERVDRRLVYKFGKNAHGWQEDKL
Particulars: protein: recombinant; tags: N-terminal GST; dsDNA, one strand shown. In short, it runs like this:
as §1

The target in test [17] is T12, ETV3 (Homo sapiens, UniProt P41162-2 1-143).
T12 sequence: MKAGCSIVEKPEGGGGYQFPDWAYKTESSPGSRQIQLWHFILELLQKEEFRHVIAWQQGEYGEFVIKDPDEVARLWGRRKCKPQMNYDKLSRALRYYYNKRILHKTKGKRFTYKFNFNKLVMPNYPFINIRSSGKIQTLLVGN
Particulars: protein: recombinant; tags: N-terminal GST; dsDNA, one strand shown. In short, it runs like this:
as §1

Test [18] has as its target ETV6 (Homo sapiens, UniProt P41212 1-452). Particulars: protein: recombinant; tags: N-terminal GST; dsDNA, one strand shown. In short, it runs like this:
as §1

ETV6, sequence (P41212 whole entry): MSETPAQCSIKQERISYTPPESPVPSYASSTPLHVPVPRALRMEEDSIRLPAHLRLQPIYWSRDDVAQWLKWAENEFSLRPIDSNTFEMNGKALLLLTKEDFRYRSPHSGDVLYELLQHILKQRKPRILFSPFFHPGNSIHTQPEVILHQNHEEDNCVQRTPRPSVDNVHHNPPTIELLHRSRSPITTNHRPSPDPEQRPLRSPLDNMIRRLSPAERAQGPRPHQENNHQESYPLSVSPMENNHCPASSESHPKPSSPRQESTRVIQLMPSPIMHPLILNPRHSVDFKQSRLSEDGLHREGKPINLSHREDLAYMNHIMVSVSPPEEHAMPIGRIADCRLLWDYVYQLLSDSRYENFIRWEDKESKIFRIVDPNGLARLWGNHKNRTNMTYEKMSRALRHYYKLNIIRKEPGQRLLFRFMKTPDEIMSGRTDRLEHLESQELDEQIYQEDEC
ETV5, sequence (P41161 whole entry): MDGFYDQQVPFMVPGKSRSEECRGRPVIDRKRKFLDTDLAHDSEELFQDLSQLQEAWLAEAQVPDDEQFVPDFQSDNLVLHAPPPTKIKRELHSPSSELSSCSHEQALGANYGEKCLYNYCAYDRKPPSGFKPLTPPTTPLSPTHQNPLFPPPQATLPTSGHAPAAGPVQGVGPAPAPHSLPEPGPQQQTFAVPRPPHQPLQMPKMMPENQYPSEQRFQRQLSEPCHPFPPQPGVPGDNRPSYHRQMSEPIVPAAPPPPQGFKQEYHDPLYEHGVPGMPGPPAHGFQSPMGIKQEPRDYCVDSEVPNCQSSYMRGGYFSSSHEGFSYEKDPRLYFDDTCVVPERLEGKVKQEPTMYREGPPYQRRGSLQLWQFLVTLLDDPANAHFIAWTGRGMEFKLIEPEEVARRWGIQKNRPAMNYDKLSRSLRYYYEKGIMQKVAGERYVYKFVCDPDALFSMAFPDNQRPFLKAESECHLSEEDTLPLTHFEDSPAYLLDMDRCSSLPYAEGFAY
ETV1, sequence (P50549 whole entry): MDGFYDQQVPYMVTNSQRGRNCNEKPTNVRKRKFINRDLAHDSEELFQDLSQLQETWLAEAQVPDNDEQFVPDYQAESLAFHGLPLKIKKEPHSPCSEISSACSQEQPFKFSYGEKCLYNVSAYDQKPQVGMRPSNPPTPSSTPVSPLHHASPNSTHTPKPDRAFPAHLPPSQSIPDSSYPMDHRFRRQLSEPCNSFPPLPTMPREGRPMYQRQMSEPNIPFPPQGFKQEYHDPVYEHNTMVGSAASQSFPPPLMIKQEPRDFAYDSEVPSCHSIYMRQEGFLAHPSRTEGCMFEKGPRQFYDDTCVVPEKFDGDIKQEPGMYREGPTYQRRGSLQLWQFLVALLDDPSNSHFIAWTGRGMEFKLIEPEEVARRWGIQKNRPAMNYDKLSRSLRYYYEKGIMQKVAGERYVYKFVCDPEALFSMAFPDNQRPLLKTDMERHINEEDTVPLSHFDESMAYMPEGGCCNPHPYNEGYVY
ELF4, sequence (Q99607 whole entry): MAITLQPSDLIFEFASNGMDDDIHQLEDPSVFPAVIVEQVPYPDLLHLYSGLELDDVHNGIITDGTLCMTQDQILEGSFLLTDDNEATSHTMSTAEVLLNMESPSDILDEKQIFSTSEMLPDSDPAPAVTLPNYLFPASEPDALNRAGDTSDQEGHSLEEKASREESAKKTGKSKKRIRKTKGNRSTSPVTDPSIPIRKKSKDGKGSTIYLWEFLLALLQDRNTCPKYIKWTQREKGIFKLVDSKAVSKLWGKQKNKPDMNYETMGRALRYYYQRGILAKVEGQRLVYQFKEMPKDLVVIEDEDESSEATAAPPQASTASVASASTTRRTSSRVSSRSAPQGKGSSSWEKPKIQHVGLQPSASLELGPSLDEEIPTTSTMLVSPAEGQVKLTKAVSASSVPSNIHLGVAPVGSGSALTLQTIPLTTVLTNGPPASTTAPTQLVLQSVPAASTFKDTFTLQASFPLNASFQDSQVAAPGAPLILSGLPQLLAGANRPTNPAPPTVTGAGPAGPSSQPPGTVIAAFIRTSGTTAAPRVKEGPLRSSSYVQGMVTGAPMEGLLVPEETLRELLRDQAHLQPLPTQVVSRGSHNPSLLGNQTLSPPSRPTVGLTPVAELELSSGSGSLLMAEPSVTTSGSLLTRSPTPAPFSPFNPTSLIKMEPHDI
CRX, sequence (O43186 whole entry): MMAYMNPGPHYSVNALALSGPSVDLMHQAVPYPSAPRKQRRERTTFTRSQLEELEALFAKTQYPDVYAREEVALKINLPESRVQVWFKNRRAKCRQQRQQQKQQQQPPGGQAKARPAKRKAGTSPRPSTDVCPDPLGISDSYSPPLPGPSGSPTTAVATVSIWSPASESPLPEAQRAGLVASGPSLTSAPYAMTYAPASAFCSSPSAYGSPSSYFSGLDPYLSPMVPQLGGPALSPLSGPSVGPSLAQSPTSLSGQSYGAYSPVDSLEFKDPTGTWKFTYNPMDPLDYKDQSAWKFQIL
HSF1, sequence (Q00613 whole entry): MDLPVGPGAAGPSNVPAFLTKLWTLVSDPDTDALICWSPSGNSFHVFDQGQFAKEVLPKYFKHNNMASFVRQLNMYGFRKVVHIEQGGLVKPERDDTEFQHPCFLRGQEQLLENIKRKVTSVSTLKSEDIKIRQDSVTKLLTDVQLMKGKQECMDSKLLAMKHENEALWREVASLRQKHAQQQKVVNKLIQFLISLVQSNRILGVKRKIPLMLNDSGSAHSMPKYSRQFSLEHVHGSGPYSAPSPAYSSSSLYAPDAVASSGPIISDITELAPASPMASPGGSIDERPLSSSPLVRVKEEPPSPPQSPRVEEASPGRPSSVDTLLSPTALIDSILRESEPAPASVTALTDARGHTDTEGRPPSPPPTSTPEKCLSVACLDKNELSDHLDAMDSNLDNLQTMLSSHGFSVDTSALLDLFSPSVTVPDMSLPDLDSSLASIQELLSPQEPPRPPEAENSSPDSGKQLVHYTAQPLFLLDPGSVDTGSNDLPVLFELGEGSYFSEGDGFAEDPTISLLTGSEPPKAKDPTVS

TTTTCC: the binding signal was 1.74 fold enrichment (6-mer frequency, TF over GST control) in test [1]; 1.92 fold enrichment (6-mer frequency, TF over GST control) in test [2]; 1.73 fold enrichment (6-mer frequency, TF over GST control) in test [3]; 1.72 fold enrichment (6-mer frequency, TF over GST control) in test [4]; 1.84 fold enrichment (6-mer frequency, TF over GST control) in [5]; 1.62 fold enrichment (6-mer frequency, TF over GST control) in test [6]. The binding signal in test [7] was 1.88 fold enrichment (6-mer frequency, TF over GST control); in [8] it was 1.89 fold enrichment (6-mer frequency, TF over GST control); in test [9] it was 1.44 fold enrichment (6-mer frequency, TF over GST control); in test [10], 1.65 fold enrichment (6-mer frequency, TF over GST control); in test [11], 1.65 fold enrichment (6-mer frequency, TF over GST control); in test [12] it was 1.71 fold enrichment (6-mer frequency, TF over GST control). Also, the binding signal in [13] is 1.69 fold enrichment (6-mer frequency, TF over GST control); in test [14], 1.67 fold enrichment (6-mer frequency, TF over GST control); in [15] it was 1.78 fold enrichment (6-mer frequency, TF over GST control); in test [16], 2.37 fold enrichment (6-mer frequency, TF over GST control); in [17] it was 1.82 fold enrichment (6-mer frequency, TF over GST control); in test [18] it was 2.08 fold enrichment (6-mer frequency, TF over GST control).

These data come from publication PMC7862700, “An all-to-all approach to the identification of sequence-specific readers for epigenetic DNA modifications on cytosine”.
